{"source": "PubChem BioAssay (NCATS)", "key": {"[1]": {"test": "qHTS of pediatric cancer cell lines to identify multiple opportunities for drug repurposing: Confirmatory screen for TC32 cells (AID 1347118);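 further: potency means the concentration at half of the fitted maximal effect; cells exposed to compound for 48 h before the read; nearly all actives have a fitted effect of over 65% in size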", "settings": "TC32 Ewing sarcoma cells viability qHTS; series mostly up to 45.9 µM", "in_short": "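TC32 cells, 500-1,000/well in growth medium, compound-treated 48 h at 37 °C; viability from CellTiter-Glo luminescence. Primary screen: MIPE 11-point (0.78 nM–46 µM final), NPC 8-point (0.59 nM–46 µM final); confirmatory at 11-point dilutions.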"}, "[2]": {"test": "qHTS of pediatric cancer cell lines to identify multiple opportunities for drug repurposing: Confirmatory screen for U-2 OS cells (AID 1347122); further: nearly all actives have a fitted effect of over 65% in size; further: potency means the concentration at half of the fitted maximal effect", "settings": "U-2 OS osteosarcoma cell viability; series mostly up to 45.9 µM", "in_short": "(§1)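 Cells (500-1,000/well) in growth media were settled 5 h at 37 degrees C, then given compounds for 48 h. Viability was read as CellTiter-Glo luminescence. Primary runs used MIPE at 11 points (0.78 nM-46 µM) and NPC at 8 points (0.59 nM-46 µM); follow-ups used 11 points.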"}, "[3]": {"test": "qHTS of pediatric cancer cell lines to identify multiple opportunities for drug repurposing: Confirmatory screen for Rh41 cells (AID 1347123)", "settings": "Rh41 rhabdomyosarcoma cells, viability/cytotoxicity qHTS; series mostly up to 45.9 µM", "in_short": "as §1"}, "[4]": {"test": "qHTS of pediatric cancer cell lines to identify multiple opportunities for drug repurposing: Confirmatory screen for Saos-2 cells (AID 1347127)", "settings": "Saos-2 osteosarcoma cell viability; series mostly up to 45.9 µM", "in_short": "as §1"}, "[5]": {"test": "qHTS of pediatric cancer cell lines to identify multiple opportunities for drug repurposing: Confirmatory screen for MG 63 (6-TG R) cells (AID 1347119)", "settings": "MG-63 (6-TG resistant) osteosarcoma viability; series mostly up to 45.9 µM", "in_short": "as §1"}, "[6]": {"test": "qHTS of pediatric cancer cell lines to identify multiple opportunities for drug repurposing: Confirmatory screen for control Hh wild type fibroblast cells (AID 1347121)", "settings": "viability qHTS; series mostly up to 45.9 µM", "in_short": "as §1"}, "[7]": {"test": "qHTS of pediatric cancer cell lines to identify multiple opportunities for drug repurposing: Confirmatory screen for Rh18 cells (AID 1347125)", "settings": "Rh18 rhabdomyosarcoma cells, viability; series mostly up to 45.9 µM", "in_short": "as §1"}, "[8]": {"test": "qHTS of pediatric cancer cell lines to identify multiple opportunities for drug repurposing: Confirmatory screen for Rh30 cells (AID 1347126)", "settings": "Rh30 rhabdomyosarcoma cell viability; series mostly up to 45.9 µM", "in_short": "as §1"}, "[9]": {"test": "qHTS of pediatric cancer cell lines to identify multiple opportunities for drug repurposing: Confirmatory screen for RD cells (AID 1347124)", "settings": "RD rhabdomyosarcoma cell viability; series mostly up to 45.9 µM", "in_short": "as §1"}, "[10]": {"test": "qHTS of pediatric cancer cell lines to identify multiple opportunities for drug repurposing: Confirmatory screen for BT-37 cells (AID 1347117)", "settings": "BT-37 pediatric cancer cells, viability; series mostly up to 45.9 µM", "in_short": "as §1"}}, "note": "Results filed as inconclusive are left out. The source made the active and inactive calls. The call rests on the fitted dose curve; in most records, active means well fitted curve in the direction sought with a large enough effect; inconclusive means small, poorly fitted or top-dose-only effect, or another doubt; inactive means no such curve, though single readings can be large; an effect the other way counts as inactive or inconclusive.", "data": [{"smiles": "Cc1nc2ccc(CN(C)c3ccc(C(=O)N[C@@H](CCC(=O)O)C(=O)O)s3)cc2c(=O)[nH]1", "values": [{"measurement": "Potency", "setting": "[1]", "result": "52.2 nM (active)"}, {"measurement": "Potency", "setting": "[2]", "result": "inactive"}, {"measurement": "Potency", "setting": "[3]", "result": "inactive"}, {"measurement": "Potency", "setting": "[4]", "result": "inactive"}]}, {"smiles": "C=CC(=O)Nc1cccc(Oc2nc(Nc3ccc(N4CCN(C)CC4)cc3)ncc2Cl)c1", "values": [{"measurement": "Potency", "setting": "[1]", "result": "1170 nM (active)"}, {"measurement": "Potency", "setting": "[5]", "result": "2930 nM (active)"}, {"measurement": "Potency", "setting": "[6]", "result": "20800 nM (active)"}, {"measurement": "Potency", "setting": "[2]", "result": "2610 nM (active)"}, {"measurement": "Potency", "setting": "[4]", "result": "2930 nM (active)"}]}, {"smiles": "C=C1C(=CC=C2CCC[C@]3(C)[C@@H]([C@H](C)C=C[C@H](C)C(C)C)CC[C@@H]23)C[C@@H](O)C[C@@H]1O", "values": [{"measurement": "Potency", "setting": "[1]", "result": "23300 nM (active)"}, {"measurement": "Potency", "setting": "[5]", "result": "2930 nM (active)"}, {"measurement": "Potency", "setting": "[6]", "result": "inactive"}, {"measurement": "Potency", "setting": "[7]", "result": "inactive"}, {"measurement": "Potency", "setting": "[4]", "result": "inactive"}]}, {"smiles": "COC(=O)c1ccc2c(C(=Nc3ccc(N(C)C(=O)CN4CCN(C)CC4)cc3)c3ccccc3)c(O)[nH]c2c1", "values": [{"measurement": "Potency", "setting": "[1]", "result": "18500 nM (active)"}, {"measurement": "Potency", "setting": "[5]", "result": "3290 nM (active)"}, {"measurement": "Potency", "setting": "[6]", "result": "inactive"}, {"measurement": "Potency", "setting": "[2]", "result": "13100 nM (active)"}, {"measurement": "Potency", "setting": "[3]", "result": "8270 nM (active)"}, {"measurement": "Potency", "setting": "[8]", "result": "16500 nM (active)"}]}, {"smiles": "C=CCn1c(=O)c2cnc(Nc3ccc(N4CCN(C)CC4)cc3)nc2n1-c1cccc(C(C)(C)O)n1", "values": [{"measurement": "Potency", "setting": "[5]", "result": "1310 nM (active)"}, {"measurement": "Potency", "setting": "[6]", "result": "inactive"}, {"measurement": "Potency", "setting": "[2]", "result": "1650 nM (active)"}, {"measurement": "Potency", "setting": "[9]", "result": "737 nM (active)"}, {"measurement": "Potency", "setting": "[4]", "result": "1310 nM (active)"}]}, {"smiles": "COc1ccc(-n2nc(C(N)=O)c3c2C(=O)N(c2ccc(N4CCCCC4=O)cc2)CC3)cc1", "values": [{"measurement": "Potency", "setting": "[10]", "result": "inactive"}, {"measurement": "Potency", "setting": "[5]", "result": "inactive"}, {"measurement": "Potency", "setting": "[6]", "result": "inactive"}, {"measurement": "Potency", "setting": "[9]", "result": "1310 nM (active)"}, {"measurement": "Potency", "setting": "[7]", "result": "inactive"}, {"measurement": "Potency", "setting": "[8]", "result": "147 nM (active)"}, {"measurement": "Potency", "setting": "[4]", "result": "inactive"}]}]}
